Assay results reported in PubChem BioAssay (NCI).
Compounds without any hit were thinned out: in the full panel of roughly 83,000, 20% have a hit.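 48-hour exposure, single concentration, 96-well plates; percent growth endpoint where 0 means no net growth. Active: below 10.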 Values without a mark were called inactive. Calls of active or inactive are those of the source.

Experiments:
Assay in all cases: NCI-60 one-dose screen, 48 h (100 = growth as untreated, 0 = no growth, -100 = all killed)
Conditions in all cases: 10 µM unless noted
NCI-H23 lung = test system: NCI-H23 lung
NCI-H226 lung = test system: NCI-H226 lung
NCI-H322M lung = test system: NCI-H322M lung
HOP-62 NSCLC = test system: HOP-62 NSCLC
NCI-H460 lung = test system: NCI-H460 lung
HOP-92 NSCLC = test system: HOP-92 NSCLC
NCI-H522 lung = test system: NCI-H522 lung
A549/ATCC NSCLC = test system: A549/ATCC NSCLC
786-0 renal = test system: 786-0 renal
COLO 205 colon = test system: COLO 205 colon
DU-145 prostate = test system: DU-145 prostate
K-562 leukemia = test system: K-562 leukemia
MALME-3M melanoma = test system: MALME-3M melanoma
MDA-MB-231 breast = test system: MDA-MB-231 breast
RXF 393 renal = test system: RXF 393 renal
SF-268 CNS = test system: SF-268 CNS
SF-295 CNS = test system: SF-295 CNS
SF-539 CNS = test system: SF-539 CNS
UACC-257 melanoma = test system: UACC-257 melanoma
M14 melanoma = test system: M14 melanoma

SMILES	growth (NCI-H23 lung)	growth (NCI-H226 lung)	growth (NCI-H322M lung)	growth (HOP-62 NSCLC)	growth (NCI-H460 lung)	growth (HOP-92 NSCLC)	growth (NCI-H522 lung)	growth (A549/ATCC NSCLC)	growth (786-0 renal)	growth (COLO 205 colon)	growth (DU-145 prostate)	growth (K-562 leukemia)	growth (MALME-3M melanoma)	growth (MDA-MB-231 breast)	growth (RXF 393 renal)	growth (SF-268 CNS)	growth (SF-295 CNS)	growth (SF-539 CNS)	growth (UACC-257 melanoma)	growth (M14 melanoma)
COc1ccc(/C(=C\c2cc(OC)c(OC)c(OC)c2)C(=O)N2CCCNCC2)cc1	104%	100%	103%	106%	110%	102%	100%	105%	111%	110%	115%	108%	113%	94%	98.4%	106%	101%	108%	102%	105%
CCOC(=O)c1ccccc1SC(C[N+](=O)[O-])c1ccccc1 (stereo not given)	99.1%	86.2%	116%	118%	107%	90.5%	88.8%	78.7%	98.7%	102%	90.9%	56.8%	98%	96.6%	62.9%	104%	99.7%	90%	84.4%	68.9%
COc1ccc(Nc2ncnc3c2sc2nc(C)cc(C)c23)cc1	111%	103%	102%	107%	97.9%	130%	99.9%	96%	93.9%	111%	102%	101%	94.5%	102%	104%	94.3%	112%	94.6%	93.2%	102%
CN(C)c1ccc(/C=C(\C#N)c2nc3ccccc3n2C)cc1	58.9%	77.8%	46.5%	89.7%	13.8%	86.4%	3.96% (active)	31%	47.4%	19.4%	25.7%	32%	61.7%	48.8%	3.51% (active)	52.6%	13.1%	11.6%	43.9%	34.4%
Cc1ccc(S(=O)(=O)NC(CCC(=O)Nc2ccc(Cl)cc2)C(=O)Nc2ccc(Cl)cc2)cc1 (stereo not given)	38.8%	57.9%	40%	14.5%	7.89% (active)	-20.4% (active)	-29.7% (active)	27.6%	16.9%	52.7%	45.8%	2.8% (active)	14.2%	-5.94% (active)	22.9%	38.8%	10.5%	-20.5% (active)	45.6%	32.2%
O=c1cc(N2CCOCC2)oc2c(-c3ccc4c(c3)OCCO4)csc12	31.9%	11.6%	19.8%	15.5%	22%	11.9%	28.8%	12.9%	9.88% (active)	5.88% (active)	22.8%	25.6%	-3.44% (active)	20.3%	-22.5% (active)	29.8%	0.878% (active)	3.65% (active)	18.6%	12.3%
Clc1ccc(Nc2ncnc3c2sc2ncccc23)c(Cl)c1	14.9%	43.6%	45.1%	1.95% (active)	10.1%	22.3%	31.8%	26.8%	17.2%	27.6%	20.1%	43.4%	58.2%	61.1%	34%	18.4%	17.9%	6.17% (active)	39.3%	-25.6% (active)
C[C@]12CCc3nc(Nc4ccc(O)cc4)sc3C1=CC[C@@H]1[C@@H]2CC[C@]2(C)/C(=N/NC(N)=S)CC[C@@H]12	1.05% (active)	55.4%	4.16% (active)	-24.5% (active)	-72% (active)	-19.3% (active)	-55.2% (active)	-26.7% (active)	-73.6% (active)	-40.5% (active)	-62.4% (active)	-2.83% (active)	-60.5% (active)	-40.4% (active)	-67.6% (active)	-17% (active)	-8.62% (active)	5.79% (active)	-9.35% (active)	-23.8% (active)
